Screening data (PubChem)
MITF inh = inhibitors of human MITF. AlphaScreen MITF homodimerization, bead proximity signal. AID 1259374. inhibition, % at 2.6 µM. O75030. actives 0.91% (n = 650,000); in the data active = inhibition above about 50%;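 also: 0% = vehicle wells with protein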
Target sequence (O75030 whole entry, looked up): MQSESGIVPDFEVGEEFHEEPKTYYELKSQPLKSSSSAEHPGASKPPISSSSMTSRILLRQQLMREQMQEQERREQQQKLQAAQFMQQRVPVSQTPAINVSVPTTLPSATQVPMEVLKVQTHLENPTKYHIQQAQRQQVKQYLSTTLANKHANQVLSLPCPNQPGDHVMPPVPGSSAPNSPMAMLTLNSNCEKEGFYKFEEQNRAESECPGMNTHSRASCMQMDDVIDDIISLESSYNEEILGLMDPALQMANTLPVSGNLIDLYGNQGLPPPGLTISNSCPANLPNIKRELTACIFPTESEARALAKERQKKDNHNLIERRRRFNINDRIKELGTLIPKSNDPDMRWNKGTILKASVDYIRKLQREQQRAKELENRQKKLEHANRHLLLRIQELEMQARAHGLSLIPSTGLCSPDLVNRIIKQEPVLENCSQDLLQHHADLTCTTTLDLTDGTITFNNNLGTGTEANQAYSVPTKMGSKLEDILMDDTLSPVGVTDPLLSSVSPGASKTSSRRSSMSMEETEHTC
GPR151 ag = human GPR151 activation | Q8TDV0 | PathHunter beta-arrestin GPR151 cells, luminescence | activation, % at 11.2 µM | actives 1% (n = 650,000) | AID 1508602; in the data active = activation above about 4.9%;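 also: 0% = median of compound wells and 100% = cells with positive control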
TEAD-YAP block = TEAD-YAP interaction inhibition; AID 1259422; actives 1.4% (n = 640,000); inhibition, % at 9.12 µM; HEK-TIYL cells, TEAD-Gal4/YAP UAS-luciferase luminescence; in the data active = inhibition above about 32%;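 also: 0% = median of test compound wells and 100% = reference inhibitor wells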
FBW7 activator = activators of human E3 ligase FBW7 | Q969H0 | AlphaScreen FBW7–phospho-cyclin E peptide binding, activator screen | normalized activity (activation), % at 26.1 µM | actives 0.13% (n = 650,000); in the data active = normalized activity above about 1.9%;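 also: purified mutant Fbw7 with reduced substrate affinity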
MITF inh conf = confirmation of human MITF inhibitors. inhibition, % at 2.6 µM. shares compounds with MITF inh. AID 1259372. AlphaScreen MITF homodimerization, biotin/His-MITF beads. actives 16% (n = 4,700);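 active = inhibition above a cutoff derived from the DMSO control wells, cut at about 28% in these data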;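 also: 0% = MITF dimer wells with DMSO only; inhibitors lower the bead chemiluminescence by keeping MITF from dimerizing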
AS interf DR = optically interferes with AlphaScreen signal in dose response. shares compounds with MITF inh. AlphaScreen optical interference counterscreen, cell-free. IC50, µM. actives 6% (n = 480); call rule not given here
AS interf ctr = counter-screen: compounds optically interfering with AlphaScreen | shares compounds with MITF inh | LysRS AlphaScreen counterscreen, signal interference, triplicate | inhibition, % at 2.6 µM | actives 7.6% (n = 4,700);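 active = inhibition above a cutoff derived from the DMSO control wells, cut at about 30% in these data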
* hit, by the source's call; nt = no result given. A selection: hits, their analogues and other compounds. The true share with any hit is near 3.4%.

SMILES	MITF inh	GPR151 ag	TEAD-YAP block	FBW7 activator	MITF inh conf	AS interf ctr	others
O=C1c2ccc(-c3nc4ccccc4c(=O)o3)cc2C(=O)N1c1cccnc1	1	1	0	0	nt	nt
COc1ccc(CN2CCN(S(=O)(=O)c3ccc([N+](=O)[O-])cc3)CC2)cc1	53*	0	-2	0	15	15
CCOC(=O)C1=C(C)NC2=C(C(=O)C(C(=O)OCC)C(c3cccc(OC)c3)C2)C1c1ccc(N(CC)CC)cc1 (stereo not drawn)	-9	0	-6	0	nt	nt
O=C(Nc1ccc(-c2cn[nH]c2)c(C(F)(F)F)c1)C1COc2ccccc2O1 (stereo not drawn)	61*	0	-37	1	37*	3	AS interf DR=>6.5
Cc1ccc(NCc2ccc(O)c3ncccc23)cc1	53*	-1	2	-2	105*	100*
CS(=O)(=O)c1ccc(-c2ccc3c(c2)CC(CNC(=O)CCc2cccnc2)O3)cc1 (stereo not drawn)	-13	1	12	0	nt	nt
COC(=O)Cc1[nH]nc2c1C1(C(=O)Nc3ccccc31)C(C#N)=C(N)O2 (stereo not drawn)	66*	0	-6	0	11	-2
O=C(CC1OC(=O)C(Br)=C1Br)CC1OC(=O)C(Br)=C1Br (stereo not drawn)	74*	-1	1	-1	14	2
O=C(NC1CCCCC1)N1CCN2C(=O)[C@@H]3CSCN3C(=O)[C@H]2C1	76*	-1	14	0	60*	-2	AS interf DR=>6.5
CCCN1CCC(N2C[C@H](NCc3c(OC)ccc4ccccc34)C[C@H]2C(=O)NC)CC1	4	0	9	0	nt	nt
COc1cc(CN2CCN(Cc3ccc(SC)cc3)CC2)cc2c1OCO2	65*	0	10	0	12	7
c1ccc(CN2CCN(C3CCCC3)CC2)cc1	75*	0	15	0	-5	-10
COc1ccc(NS(=O)(=O)c2cc(C)ccc2OC)cc1OC	3	-2	0	1	nt	nt
CC1CN(Cc2ccc(F)c(F)c2)CC(C)O1 (stereo not drawn)	61*	1	2	1	3	1
Cc1ccccc1OCC(=O)Nc1ccc([N+](=O)[O-])cc1Cl	54*	1	5	0	-12	-4
Cc1ccc(/C(C#N)=C\c2ccco2)cc1	56*	-1	-40	0	42*	1	AS interf DR=>6.5
COc1cc(OC)cc(C(=O)Nc2cccc3c2C(=O)NC3=O)c1	2	0	2	0	nt	nt
O=[N+]([O-])c1ccccc1CN1CCN(C2CCCC2)CC1	73*	-1	1	0	9	2
Cc1cccc(C(C)(C)C)c1OCCCN1CCN(C)CC1	68*	1	2	0	-11	-7
c1ccc(-c2ccc(OCCCCn3cncn3)cc2)cc1	55*	1	-51	0	37*	7	AS interf DR=>6.5
O=C(CN1CCC(Cn2cnc3ccccc32)CC1)N1CCc2ccccc21	81*	0	35*	0	0	14
Cc1sc(NC(=O)c2ccco2)c(C(c2cccnc2)N2CCOCC2)c1C (stereo not drawn)	12	-1	29	0	nt	nt
CSc1c(C)c(C#N)c(=O)n(NC(=O)NC2CCCCC2)c1C	5	0	-15	1	nt	nt
Cc1cccc(Nc2ccc(NCCNC(=O)c3ccc(F)cc3)nn2)n1	8	1	15	0	nt	nt
Cc1ccc(S(=O)(=O)n2c(SCc3cccc(F)c3)nc3ccccc32)cc1	-5	1	-24	0	nt	nt
SMILES	MITF inh	GPR151 ag	TEAD-YAP block	FBW7 activator	MITF inh conf	AS interf ctr	others
CCOC(=O)COc1ccc2ccccc2c1/C=C/[N+](=O)[O-]	-1	0	-12	0	nt	nt
COc1cc(/C=C2\SC(NC(C)=O)=NC2=O)cc(Cl)c1OC(C)=O	9	3	6	0	nt	nt
CCOc1ccc(CN2CCC(C(=O)NCc3ccco3)CC2)cc1	83*	-2	2	0	14	14
Cc1ccc(OCC(=O)Nc2ccc(-c3nc4cc(Cl)ccc4o3)cc2)cc1	7	2	-4	0	nt	nt
Cc1c(C(=O)NCC2COc3ccccc3O2)sc2ncn(CC(=O)N3CCCCC3C)c(=O)c12 (stereo not drawn)	-4	2	3	0	nt	nt
CCN1CCN(CCOc2ccc(Br)cc2C)CC1	57*	-1	-4	0	17	9
COc1cccc(CNCCC2CCC(=O)N2CC2CCCCC2)c1 (stereo not drawn)	-8	-1	1	0	nt	nt
O=S(=O)(O)c1cc(S(=O)(=O)O)c2cc(O)c(S(=O)(=O)O)cc2c1	60*	-1	7	-1	67*	14	AS interf DR=>6.5
COc1ccccc1C(=O)Nc1ccnn1C1CCN(Cc2cccc(C(C)=O)c2)CC1	-3	1	-7	0	nt	nt
CCC(C)C(=O)N1CCC(C(=O)Nc2ccc(-c3nc4ccccc4o3)cc2)CC1 (stereo not drawn)	-9	1	-7	0	nt	nt
CCCS(=O)(=O)N1CCN(Cc2cc(OC)c(O)c(OC)c2)CC1	56*	-2	2	0	-2	11
COc1ccccc1CN1CCN(C2CCCCC2)CC1	70*	-1	-1	0	-5	-4
COc1ccc(CN2CCN(Cc3ccc(SC)cc3)CC2)c(OC)c1	70*	0	12	0	5	18
C=CCn1c(COc2ccccc2C)n[nH]c1=S	8	-1	9	1	nt	nt
CCCCCOc1ccc(C2(C)NC(=O)NC2=O)cc1 (stereo not drawn)	3	0	-22	0	nt	nt
CCN1CCN(CCOc2ccc3ccccc3c2Br)CC1	60*	1	-2	0	14	13
COc1ccccc1N1CCN(c2ncc(C(=O)N3CCN(c4ccccc4F)CC3)c3ccccc23)CC1	10	2	8	0	nt	nt
COC(=O)CN(c1ccccn1)S(=O)(=O)c1ccccc1	61*	0	4	0	-6	-8
Cc1ccc2[nH]c(=O)c(CN(CCO)C(=O)Nc3ccccc3F)cc2c1	10	-1	7	0	nt	nt
Cc1ccc(-c2ncn(-c3ccc(Nc4cc(-n5cnc(Nc6ccccc6)n5)c(F)cn4)cc3)n2)cn1	91*	-1	-4	0	52*	-10	AS interf DR=>6.5
O=[N+]([O-])c1ccc(Cc2nnc(-c3cccs3)o2)cc1	22	1	-46	0	nt	nt
O=C(NC1CCCCC1)N1CCN2C(=O)[C@@H]3C[C@@H](O)CN3C(=O)[C@H]2C1	80*	0	5	0	73*	-9	AS interf DR=>6.5
O=C(/C=C/c1ccco1)NC(=S)Nc1cc(C(=O)O)ccc1Cl	63*	-1	10	0	69*	7	AS interf DR=>6.5
CCN1C/C(=C\c2cccn2C)C(=O)/C(=C/c2cccn2C)C1	11	1	1	0	nt	nt
O=C(NNC(=O)c1cc2ccccc2cc1O)Nc1cccc([N+](=O)[O-])c1	-5	-2	-7	0	nt	nt
COc1ccccc1C(=O)NN1C(=O)C2C3c4ccccc4C(c4ccccc43)C2C1=O (stereo not drawn)	8	1	0	0	nt	nt
O=C(O)c1ccc(Br)c(S(=O)(=O)N2CCCCCC2)c1	-8	0	0	0	nt	nt
CCOc1ccc(-n2c(CNC(=O)c3ccco3)nnc2SCC(=O)N2N=C(c3cccs3)CC2c2ccc(OC)cc2)cc1 (stereo not drawn)	12	3	-5	0	nt	nt
